Rows were chosen to be rich in hits. Some 1.1% of all compounds tested hit in one or more screens of this group.
HTR5A inv ag: counter-screen for OPRM1-OPRD1 inverse agonists: human HTR5A inverse agonism; P47898; HTR5A cell line, luminescence; inhibition, % at 9.3 µM; 340,000 tested, 0.083% active; in the data active = inhibition mostly above about 23%, no sharp cut-off; inactive = mostly below about 18%;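 also: 0% = cells with DMSO and 100% = no-cell wells with DMSO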
Target sequence (P47898 whole entry, looked up): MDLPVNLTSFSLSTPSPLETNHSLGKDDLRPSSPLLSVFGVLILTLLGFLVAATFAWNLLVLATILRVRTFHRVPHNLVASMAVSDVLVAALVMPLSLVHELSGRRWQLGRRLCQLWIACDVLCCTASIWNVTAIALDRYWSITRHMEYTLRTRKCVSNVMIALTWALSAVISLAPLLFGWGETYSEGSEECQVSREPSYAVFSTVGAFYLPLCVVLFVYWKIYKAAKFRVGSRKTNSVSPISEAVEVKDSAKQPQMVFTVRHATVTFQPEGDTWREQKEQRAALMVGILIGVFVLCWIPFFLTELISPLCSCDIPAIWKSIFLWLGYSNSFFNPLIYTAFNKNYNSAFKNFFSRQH
HTR5A ag: counter-screen for OPRM1-OPRD1 agonists: human HTR5A agonism; HTR5A agonist assay, luminescence, cell-based; activation, % at 9.3 µM; 340,000 tested, 0.61% active; in the data active = activation mostly above about 9.5%, no sharp cut-off; inactive = mostly below about 7.6%;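 also: 0% = cells with vehicle only and 100% = reference agonist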
MOR-DOR inv ag-1: mu-delta opioid heterodimer inverse agonism; cell-based MOR-DOR heterodimer luminescence; inhibition, % at 9.3 µM; 340,000 tested, 0.21% active; AID 504357; in the data active = inhibition above about 22%, passing the limit was not always enough;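 also: 0% = cells with DMSO and 100% = wells without cells with DMSO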
MOR-DOR ag-1: OPRM1-OPRD1 heterodimerization agonism; P35372+P41143; activation, % at 9.3 µM; 340,000 tested, 0.3% active; cells, luminescence; AID 504326;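 also: 0% = vehicle-treated cells and 100% = reference agonist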
MOR-DOR inv ag-2: counter-screen for HTR5A inverse agonists: OPRM1-OPRD1 heterodimerization inverse agonism. shares compounds with HTR5A inv ag. U2OS counter-screen cells, complementation luminescence. inhibition, % at 9.3 µM. 190 tested, under 10 active. AID 504912; call rule not given here;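 also: 0% = cells with DMSO and 100% = wells without cells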
HTR5A inv conf: confirmation of human HTR5A inverse agonists | inhibition, % at 9.3 µM | HTR5A-expressing cells, inverse agonism, luminescence | 190 tested, under 10 active | AID 504916 | shares compounds with HTR5A inv ag; call rule not given here;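 also: 0% = cells with DMSO and 100% = no cells with DMSO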
MOR-DOR ag-2: counter-screen for HTR5A agonists: OPRM1-OPRD1 heterodimerization agonism. U2OS counter-screen cells, complementation luminescence, 3 h. 800 tested, 13% active. AID 504913. shares compounds with HTR5A ag. activation, % at 9.3 µM
HTR5A ag confirm: HTR5A (human) agonism, confirmation | shares compounds with HTR5A ag | HTR5A agonist cell assay, luminescence | activation, % at 9.3 µM | 800 tested, 17% active; in the data active = activation above about 17%;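 also: 0% = cells with vehicle only and 100% = full reference agonist response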
* hit, by the source's call; i = inactive; x = no result shown. Rule as the data show it, unless noted: active = activation above about 18%; inactive = the rest.

SMILES	HTR5A inv ag	HTR5A ag	MOR-DOR inv ag-1	MOR-DOR ag-1	MOR-DOR inv ag-2	HTR5A inv conf	others
COCCNC(=O)C1CC2Cn3c(nc4cc5ccccc5cc43)C2N1C (configuration not stated)	11.4	-4.4	23.5	-5.1	x	x
Cc1ccccc1/C=N/Nc1ncnc2nc[nH]c12	7.8	14.4*	12.6	-2.5	x	x	MOR-DOR ag-2=27.8*;HTR5A ag confirm=2.6
O=C(CCCCCNC(=O)c1ccccc1Cl)N/N=C/c1ccco1	-12.6	-5.3	10.4	-2.1	x	x
COc1ccccc1C(CNC(=O)c1cccc(S(=O)(=O)Nc2ccc(F)cc2)c1)N1CCCC1 (configuration not stated)	-189.4	64.9*	7.8	-2.1	x	x	MOR-DOR ag-2=-2.6;HTR5A ag confirm=0.4
Cc1ccc(NC(=S)N/N=C2/CCCCc3ccccc32)cc1	43.6*	-15.2	-2.5	0.5	-231.3	-44.4
COc1ccc(N(CC(=O)Nc2cccnc2)S(=O)(=O)c2ccc(C)cc2)cc1Cl	3.0	-1.1	7.2	-1.4	x	x
CC(NCCCOc1cccc2ccccc12)c1ccccc1 (configuration not stated)	-58.1	15.4*	-68.1	13.8	x	x	MOR-DOR ag-2=43.4*;HTR5A ag confirm=1.8
O=C(Nc1nnc(-c2ccccc2)o1)c1nc2ccccc2s1	40.7*	-14.5	10.6	-2.0	i	1.3
CC(=O)Nc1ccc2nc(NC(=O)c3cccnc3)sc2c1	-33.7	14.8*	-0.9	0.2	x	x	MOR-DOR ag-2=2.0;HTR5A ag confirm=51.1*
O=S(=O)(NNc1ncc(C(F)(F)F)cc1Cl)c1ccc(F)cc1F	-28.3	11.1	-8.7	2.2	x	x
C/C(=N\NC(=O)c1nnn(-c2nonc2N)c1CN1CCOCC1)c1ccc(CC(C)C)cc1	9.6	-0.6	0.7	-0.1	x	x
CN(CC(=O)NCc1ccccc1)Cc1cccc(F)c1	9.2	-2.6	15.2	-3.2	x	x
O=C(NCC1(c2ccccc2)CCCC1)c1ccccc1	21.0	1.9	3.9	-0.5	x	x
COCCN(C(=O)c1ccccc1Oc1ccccc1)c1c(N)n(CC(C)C)c(=O)[nH]c1=O	34.7*	-13.9	8.2	-2.1	-414.8	-5.3
CC(=O)c1ccc(OCc2ccccc2)c(C)c1O	28.0*	-9.5	-40.8	7.1	-46.7	-1.0
CCN1C(=NCc2cccc(Cl)c2)N[C@@H](c2cccc(F)c2)C(C(=O)OC)=C1C	-7.0	1.9	2.3	-0.4	x	x
CCNC(=S)NNc1nncc2ccccc12	-41.3	16.1*	12.3	-2.6	x	x	MOR-DOR ag-2=35.7*;HTR5A ag confirm=-3.2
CCOc1ccc(NC(=O)CCCCn2c(=O)[nH]c3ccsc3c2=O)cc1	-18.7	8.5	4.9	-0.9	x	x
O=C(NN1C(=O)/C(=C/c2ccc(O)c([N+](=O)[O-])c2)SC1=S)c1ccccc1Cl	28.5*	-2.8	26.4	-5.4	-71.4	1.3
O=C(Nc1nnc(SCC(=O)N2CCOCC2)s1)C1CC(=O)N(c2ccccc2)C1 (configuration not stated)	-5.4	17.0*	-1.5	0.3	x	x	MOR-DOR ag-2=31.6*;HTR5A ag confirm=2.1
Cc1cc2n(n1)C(c1ccc3c(c1)OCO3)Nc1c(C)cccc1-2 (configuration not stated)	32.8*	-4.9	-12.7	2.6	-45.0	-5.0
CCOc1ccc2nc(NC(=O)Nc3ccccc3)sc2c1	-54.7	20.4*	-20.7	3.4	x	x	MOR-DOR ag-2=3.5;HTR5A ag confirm=-0.4
O=C(COc1ccc(Cl)cc1Cl)N/N=C/c1cccnc1	-3.1	1.3	3.8	-0.7	x	x
O=Cc1[nH]c2ccccc2c1N(C(=O)CCl)c1ccc([N+](=O)[O-])cc1	5.8	2.3	18.2	-3.5	x	x
CCSc1nc(C)cc(Oc2ccc(=O)n(C)n2)n1	89.3*	-1.6	3.1	-0.6	-191.9	-13.1
SMILES	HTR5A inv ag	HTR5A ag	MOR-DOR inv ag-1	MOR-DOR ag-1	MOR-DOR inv ag-2	HTR5A inv conf	others
O=C(c1ccc(Cn2c(=O)[nH]c3ccccc3c2=O)cc1)N1CCN(c2ccccn2)CC1	-35.8	12.2	2.0	-0.3	x	x
COc1ccc(C(=O)CC(=O)C(=O)NCCc2cccc(C)c2)cc1	-42.4	15.9*	-9.2	1.5	x	x	MOR-DOR ag-2=0.3;HTR5A ag confirm=4.8
Brc1c(CSc2nncn2-c2ccccc2)nc2sccn12	29.9	-3.9	13.1	-2.4	x	x
COC(=O)c1c(N2C(=O)CC(Sc3ncccc3C(=O)O)C2=O)sc(C)c1C (configuration not stated)	-11.1	-2.5	10.1	-1.9	x	x
CCOC(=O)N1CCN(C(=O)CN(C2CCCCC2)S(=O)(=O)c2c(C)cc(C)cc2C)CC1	22.0	-1.3	-4.3	0.8	x	x
Brc1ccc(-c2nnc(-c3ccccc3Br)o2)cc1	39.6*	7.5	-16.1	2.8	-49.1	-7.2
Cc1cc(N(CCO)CCO)ccc1N=Nc1cc(F)ccc1F	27.3*	-9.9	21.0	-4.3	-6.2	12.2
Cc1cccc(N2CCN(S(=O)(=O)c3ccc4c(c3)NC(=O)C(C)S4)CC2)c1C (configuration not stated)	2.3	-0.6	-9.6	1.9	x	x
COc1cc(/C=N/N=C2/C(=O)Nc3ccccc32)ccc1O	12.3	-4.7	13.4	-2.6	x	x
CCN1CCN(c2cc(-c3ccccc3)nc3cc(-c4cccc(F)c4)nn23)CC1	-8.4	14.3*	-45.1	9.8	x	x	MOR-DOR ag-2=11.5;HTR5A ag confirm=-2.6
CCc1ccc(C(=O)COC(=O)CNC(=O)c2ccc(Br)o2)cc1	5.3	3.0	20.6	-3.7	x	x
O=C1CCC[C@@H]2C[C@@]3(C[C@@H]4CCN1[C@H]24)Nc1cc([N+](=O)[O-])ccc1NC3=NC1CCCCC1	35.4*	-2.3	16.3	-2.9	-24.3	-12.9
CCC(=O)Oc1ccc(C(=O)Nc2ccccc2C(=O)NCC(C)C)cc1	4.7	0.0	5.7	-1.1	x	x
CCOc1ccc(C2=CS/C(=C(\C#N)c3nnc4n3CCCCC4)N2CC)cc1	-14.5	15.4*	12.1	-2.2	x	x	MOR-DOR ag-2=1.6;HTR5A ag confirm=1.2
CCCCC(=O)N/N=C(\C)CC(=O)Nc1ccccc1Br	4.8	-1.4	5.0	-0.9	x	x
CCN(c1cccc(C)c1)S(=O)(=O)c1ccc2c(c1)CCCN2C(C)=O	-17.5	1.4	5.4	-1.0	x	x
O=S(NCc1ccco1)C12CC3CC(CC(C3)C1)C2 (configuration not stated)	40.4*	-0.6	12.2	-2.6	-299.0	-20.2
OC1CCN(c2cc(-c3ccccc3)nc3cc(-c4ccc(F)cc4)nn23)CC1	-3.0	1.2	8.7	-1.8	x	x
Cc1cc(C)c(COc2ccc(/C=N/n3c(C)n[nH]c3=S)cc2)c(C)c1	36.8*	-10.1	-13.6	2.6	-50.6	-6.8
N#CC(C#N)=C(N)/C(C#N)=C/c1cc(O)c(O)c(O)c1	29.9*	-8.4	-3.9	0.7	20.0	1.3
CCOC(=O)c1sc(NC(=O)c2cc(-c3ccccc3C)nc3ccccc23)c(C#N)c1C	-4.0	1.6	4.4	-0.9	x	x
NC(=O)c1cc([N+](=O)[O-])ccc1NCC1CCCCC1	-41.0	16.1*	-26.8	4.9	x	x	MOR-DOR ag-2=15.8;HTR5A ag confirm=6.6
